# The full ranking holds about 33,000 sequences; the median of “E-score (-0.5 to 0.5)” is about -0.056, and the highest 2% start at about 0.38. This is one part of a sample in which the highest values are shown more often than they occur.
# Target: Stb4 (UniProt P50104)
# Test: PBM E-score (8-mer binding enrichment) (E-score (-0.5 to 0.5)); higher = stronger / more preferred TF binding
# Conditions: protein concentration: 200 nM; construct: GST-DNA-binding domain
# Procedure: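 Universal 'all 10-mer' protein binding microarrays (Agilent AMADID 015681) probed with GST-tagged S. cerevisiae TFs (full-length or DBD) made by in vitro transcription/translation (PURExpress), about 100-200 nM. Bound TF was detected with fluorescent anti-GST. Each ungapped 8-mer (which stands for itself and its reverse complement) is scored by the PBM enrichment score (E-score), a modified Wilcoxon-Mann-Whitney statistic from -0.5 to +0.5, computed with the Universal PBM Analysis Suite. Scale: above 0.35 generally sequence-specific binding.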
# Chain of UniProt P50104 (P50104 whole entry): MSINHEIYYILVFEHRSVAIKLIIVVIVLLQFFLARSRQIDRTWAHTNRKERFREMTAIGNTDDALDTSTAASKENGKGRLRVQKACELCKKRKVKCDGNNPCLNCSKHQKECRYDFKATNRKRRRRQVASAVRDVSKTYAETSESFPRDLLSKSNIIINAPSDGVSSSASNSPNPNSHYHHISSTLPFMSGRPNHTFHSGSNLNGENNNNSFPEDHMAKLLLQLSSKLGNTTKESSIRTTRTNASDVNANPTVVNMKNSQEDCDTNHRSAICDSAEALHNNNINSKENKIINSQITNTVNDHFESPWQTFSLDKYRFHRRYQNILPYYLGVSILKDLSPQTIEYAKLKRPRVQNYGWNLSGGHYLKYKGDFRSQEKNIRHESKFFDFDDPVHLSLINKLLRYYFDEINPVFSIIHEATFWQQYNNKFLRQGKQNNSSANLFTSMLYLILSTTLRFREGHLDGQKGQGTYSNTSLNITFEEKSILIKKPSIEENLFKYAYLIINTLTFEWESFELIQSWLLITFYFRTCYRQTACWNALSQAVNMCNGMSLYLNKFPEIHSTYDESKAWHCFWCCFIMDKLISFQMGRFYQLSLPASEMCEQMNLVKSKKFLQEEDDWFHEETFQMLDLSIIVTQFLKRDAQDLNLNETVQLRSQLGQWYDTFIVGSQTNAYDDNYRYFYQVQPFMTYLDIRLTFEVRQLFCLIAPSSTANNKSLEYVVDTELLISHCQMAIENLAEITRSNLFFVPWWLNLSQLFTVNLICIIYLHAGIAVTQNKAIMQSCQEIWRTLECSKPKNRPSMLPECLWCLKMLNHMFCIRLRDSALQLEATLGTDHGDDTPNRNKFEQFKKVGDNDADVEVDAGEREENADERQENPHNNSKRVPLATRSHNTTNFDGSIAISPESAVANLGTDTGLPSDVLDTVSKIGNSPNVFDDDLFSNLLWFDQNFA
row,Sequence,PBM E-score
1,ACTGAGTC,-0.0516
2,GCTACCCC,-0.0436
3,CGCGGGAG,0.172
4,ATTGGGGA,-0.245
5,TCAGATAA,-0.0704
6,CCAGTCCG,0.17
7,CCCTTTTA,-0.172
8,CGCGAGGC,0.0155
9,ACGTGATA,-0.167
10,ATTTTCGC,-0.0335
11,ATTGAGAA,-0.0694
12,ATACGAAT,-0.0803
13,CCCGCCAG,0.0645
14,CGAGCCAA,0.00699
15,TATTTCGA,0.00011
16,GCCTCGAA,-0.0521
17,AAAGAAAC,0.0504
18,TACGGATA,0.385
19,GGGGTTAA,0.0779
20,AAAGTTAG,-0.00674
21,CGAACGGA,0.327
22,ACCCGGGA,0.378
23,ACCTCGTG,-0.0555
24,AATTTCCG,0.425
25,ATTCGGCC,0.271

row,Sequence,PBM E-score
1,CATTTAGG,-0.174
2,CCGAGCAA,0.406
3,CCACGGGA,0.223
4,CAGTTCGA,-0.262
5,AGGGAATA,0.0561
6,CGGGTAAA,0.424
7,CTCCGGAG,0.304
8,ATCCGAAA,0.48
9,CAGGGAGA,-0.266
10,CGGGTAGA,0.389
11,CAGGAAAA,-0.0586
12,GTCCCGAA,0.406
13,CATTTCCC,0.18
14,CCGCTCGA,0.11
15,AGTATCTC,-0.0258
16,GAAGAGGC,-0.016
17,ATTATCCC,0.0679
18,CTTTCGGA,0.432
19,ACCCGGGC,0.326
20,CCGAGGAA,0.387
21,CCTTAGTC,-0.155
22,AAGAATAT,0.0558
23,AATTCGGC,0.357
24,CGATCATC,0.0839
25,CGTCGGAA,0.452

row,Sequence,PBM E-score
1,CGCCGAAA,0.34
2,TGCCGAAA,0.444
3,CTTTCGAC,-0.172
4,CGGAACCG,0.407
5,ACCGGAGA,0.187
6,CCCAATCC,0.0104
7,TCTTGCAA,0.0931
8,CGCGGCCG,0.136
9,GAACCGTA,0.0316
10,CCAAAGTA,0.0417
11,CATCTGTC,0.0312
12,CACTGGTA,-0.276
13,CGACATTA,0.187
14,CACTCGGA,0.422
15,ACTTTCCG,0.383
16,ATCCACGG,0.109
17,GTGGTGAA,0.0732
18,AAGATCCA,-0.0259
19,CTAGTCCA,-0.153
20,ACCCGATA,0.349
21,GCTCGGCA,0.443
22,TACACTGA,-0.0306
23,AATCGGAG,0.277
24,ACTGCCGA,0.407
25,GTTCGGAA,0.474

row,Sequence,PBM E-score
1,CGTGCCGC,0.0918
2,GCGAGGTA,-0.124
3,ACAGCCGC,0.105
4,ATCTATTA,0.0372
5,CTCGAGCA,-0.0413
6,GATCTTGC,0.0905
7,CAATTGGA,-0.112
8,ATCGGACG,0.289
9,GTCCGGAA,0.373
10,AAACCCGA,0.403
11,ATGCGGAA,0.332
12,GCGAGTAC,-0.0817
13,CTCCGACC,0.315
14,GATGCGAC,0.0109
15,GTAACCTA,0.0635
16,CCGCGCAA,0.0559
17,ACTGCATA,-0.135
18,CATCCAAA,-0.2
19,GTTGGAAA,0.0285
20,CTTCCGGC,0.392
21,AACCCGAA,0.387
22,GCGAGCGC,-0.103
23,CGGCGATA,0.277
24,CGCCGAGA,0.361
25,GAATCTTA,-0.0785

row,Sequence,PBM E-score
1,AGTTCCCG,0.396
2,TCATTGCA,-0.328
3,CCACGGAA,0.354
4,TGAGTGAA,-0.295
5,ACCGAGAT,0.407
6,CCGAGGCC,0.436
7,ATCTCGGA,0.461
8,CGTTGATA,0.0343
9,AGCTCGGC,0.412
10,AGGATGAA,-0.0759
11,ATCCGCAT,0.348
12,ACGGATCT,0.28
13,CTGAACTC,-0.175
14,CATCGGAA,0.435
15,CCCGGATC,0.385
16,ATCGCATG,-0.117
17,AATTTCGC,0.123
18,TCAGATCA,-0.235
19,CGAGTCTC,0.0605
20,CAGTCGGA,0.316
21,CAGCGCGG,0.148
22,ACGGCTAA,0.264
23,CGTTCCAG,-0.0906
24,CACCGGAA,0.412
25,GGAACCGA,0.343

row,Sequence,PBM E-score
1,CATGCCAA,-0.257
2,AACGGACA,0.0833
3,CTAGGAAC,-0.00703
4,GGCACAAA,0.104
5,AACCAAGA,-0.0962
6,GCATATGC,-0.173
7,ACCAATGC,-0.00399
8,TGGATGAA,-0.185
9,CGGTAAAA,0.346
10,TCTTCGCA,-0.0992
11,CAACCACC,0.0572
12,AACTTCTC,0.0267
13,CCTCCCGC,0.133
14,GATCCGCC,0.273
15,GAGCCCAA,-0.16
16,ACGAGCTA,-0.221
17,AACTCGCG,-0.00482
18,AACAGTAG,-0.0759
19,AGACTGGC,-0.17
20,CCCGTACC,0.245
21,AGCTTCCC,-0.00142
22,ACCGACCA,0.141
23,CACGGCTA,0.299
24,GGACATAC,0.0378
25,AGGCTCTA,-0.08

row,Sequence,PBM E-score
1,AATCGGCT,0.344
2,CAGTTCGC,-0.194
3,CATATCCG,0.403
4,CAACACAG,-0.278
5,TCATCCCA,-0.181
6,GCGGCTAA,0.287
7,TTACCGAA,0.424
8,GAGCCCCC,-0.168
9,TAGTCGGA,0.405
10,CGCGGCTC,0.191
11,ACGAGACC,-0.0429
12,CTATCGGA,0.423
13,CCTGTATC,0.011
14,CTATTCAG,-0.288
15,CATGTTCC,0.115
16,CGTGCCAG,-0.186
17,AGGACTGA,-0.0328
18,AGTCGGAA,0.451
19,CTAAATCC,0.205
20,AGGATGGA,0.0445
21,CCGCGATC,0.142
22,AATGTCTG,0.0612
